Bcl-xL primary: inhibitors of human Bcl-xL. Q07817. GST-Bcl-xL / FITC-Bim BH3 peptide fluorescence polarization. inhibition, % at 10.9 µM. 320,000 compounds, 0.7% hits. AID 2129;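 active = inhibition above the mean of all tested compounds plus 3 SD, cutoff set per campaign, cut at about 30% in these data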;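 note: 0% = DMSO wells and 100% = unlabeled Bim-BH3 peptide competitor; inhibitors lower millipolarization by displacing the labeled peptide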
Target sequence (Q07817 whole entry, looked up): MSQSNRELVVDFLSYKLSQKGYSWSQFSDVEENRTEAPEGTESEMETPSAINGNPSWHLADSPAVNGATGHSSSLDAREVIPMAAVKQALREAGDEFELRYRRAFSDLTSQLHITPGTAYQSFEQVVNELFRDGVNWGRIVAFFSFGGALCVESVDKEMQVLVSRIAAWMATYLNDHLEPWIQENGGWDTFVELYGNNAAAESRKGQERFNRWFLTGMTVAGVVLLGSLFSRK
eLon inh: inhibits E. coli Lon protease | P0A9M0 | purified E. coli Lon protease, fluorescence polarization | inhibition, % at 7.94 µM | 360,000 compounds, 0.42% hits | AID 602123; in the data active = inhibition above about 13%, passing the limit was not always enough;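 note: 0% = enzyme with probe and DMSO and 100% = no enzyme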
GLD-1 TGE inh: GLD-1-TGE RNA interaction inhibition (C. elegans); Q17339; inhibition, % at 5.96 µM; 320,000 compounds, 0.44% hits; purified GLD-1 + fluorescein TGE RNA, fluorescence polarization;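 active = percent inhibition above a per-plate cutoff, the plate mean of test compounds plus 3 SD, cut at about 30% in these data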;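 note: 0% = DMSO wells with GLD-1 and probe and 100% = wells lacking GLD-1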
EBV gp42 inh: inhibitors of Epstein-Barr virus glycoprotein 42 | AID 1085 | Fluorescence polarization binding assay, mP read-out | 220,000 compounds, 0.42% hits | Q1HVG2 | inhibition, % (tested at 21.74 µM); in the data active = inhibition above about 50%
Target sequence (Q1HVG2 whole entry, looked up): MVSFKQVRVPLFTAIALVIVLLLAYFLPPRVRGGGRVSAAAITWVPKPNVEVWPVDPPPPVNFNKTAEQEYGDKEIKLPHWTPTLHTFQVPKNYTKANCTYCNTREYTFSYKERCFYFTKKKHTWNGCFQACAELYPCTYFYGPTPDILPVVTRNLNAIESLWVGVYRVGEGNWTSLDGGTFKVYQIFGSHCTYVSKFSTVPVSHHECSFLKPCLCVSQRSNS
MEX-5 binding: C. elegans MEX-5 TCR-2 RNA binding activity; MEX-5/FITC-TCR2 RNA binding, fluorescence polarization; hits give low values; 300,000 compounds, 0.38% hits; activity score (negative = inhibition of binding), % at 10 µM;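 active = inhibition past about -25% in most replicates, and total fluorescence under double the plate's negative control median, limit read from the data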;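 note: 0% = DMSO and -100% = 5 µM competing unlabeled TCR2 RNA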
An asterisk follows results filed as active. Compounds with a hit are over-represented: about 1.3% of the library has one in this group of screens.

Results for CCCCCCc1nnc(N)s1 ?
Bcl-xL primary: 3; eLon inh: 1; GLD-1 TGE inh: -1; EBV gp42 inh: -20; MEX-5 binding: -2

What do the screens show for `Cn1c(=O)c2c(nc(NCCNC(=O)c3ccco3)n2Cc2ccccc2)n(C)c1=O`?
Bcl-xL primary: 1; eLon inh: 1; GLD-1 TGE inh: 7; MEX-5 binding: 1

How did O=c1c2ccccc2c2ccccc2c(=O)n1Nc1ccccc1 do in these assays?
eLon inh: 1

What do the screens show for `C[C@H]1CN(c2ccccc2)C(=O)[C@@H]1CC(=O)Nc1ccc(Br)cc1`?
eLon inh: 1

Results for Cc1cc(NC(=O)COC(=O)[C@@H]2CCCN2C(=O)c2cccs2)no1 ?
eLon inh: 0

How did CC(=O)n1c(C=Nc2ccc(Cl)cc2)c(O)c2ccccc21 do in these assays?
Bcl-xL primary: 81*; eLon inh: -8; GLD-1 TGE inh: -105; EBV gp42 inh: 125*; MEX-5 binding: inconclusive

What do the screens show for `COC(=O)CCC(=O)OC1(C)C(=O)C=C2C=C(c3ccsc3)OC=C2C1=O` (configuration not stated)?
Bcl-xL primary: 21; eLon inh: -21; GLD-1 TGE inh: 28; MEX-5 binding: -41*

What do the screens show for `Cc1ccc(S(=O)(=O)Nc2ccccc2C(=O)N2CCCCC2C)c(C)c1NS(C)(=O)=O` (configuration not stated)?
Bcl-xL primary: 6; eLon inh: 1; GLD-1 TGE inh: 3; MEX-5 binding: 0

Results for CN(CC(=O)Nc1ccccc1Cl)C(=O)CCc1nc2ccccc2c(=O)[nH]1 ?
Bcl-xL primary: 31*; eLon inh: -14; GLD-1 TGE inh: 25; MEX-5 binding: -11

Results for NC(=O)c1sc2nnc(-c3ccccc3)c(-c3ccccc3)c2c1N ?
Bcl-xL primary: 2; eLon inh: -22; GLD-1 TGE inh: -5; EBV gp42 inh: -6; MEX-5 binding: -53*

What do the screens show for `O=c1[nH]c2cc3ccccc3cc2nc1-c1nnnn1C1CCCC1`?
eLon inh: 19

What do the screens show for `CCOC(=O)C(=O)c1c(C)cc2ccccn12`?
eLon inh: 2; EBV gp42 inh: -16

Results for C[C@H](CO)N1C[C@H](C)[C@H](CN(C)S(=O)(=O)c2ccc3ccccc3c2)OCc2cnnn2CCCC1=O ?
eLon inh: -2

How did O=C(NC1CC1)c1cc(-c2ccco2)nc2ccccc12 do in these assays?
eLon inh: -1; EBV gp42 inh: 84*; MEX-5 binding: 0

How did Cn1nc(Oc2ncc(C(F)(F)F)cc2Cl)cc1C(F)(F)F do in these assays?
Bcl-xL primary: 8; eLon inh: -2; GLD-1 TGE inh: -4; EBV gp42 inh: -10; MEX-5 binding: -2

What do the screens show for `O=C(CN1c2cccc3cccc(c23)S1(=O)=O)NCc1ccc(F)cc1`?
eLon inh: -13; GLD-1 TGE inh: 1

What do the screens show for `Cc1ccc(NC(=O)/C(C#N)=C/c2ccc(C)s2)c(C)c1`?
Bcl-xL primary: 48*; eLon inh: -9; GLD-1 TGE inh: 6; EBV gp42 inh: -54; MEX-5 binding: -54*

How did COc1cc2oc(=O)cc(CN3CCCCC3)c2cc1Cl do in these assays?
eLon inh: -9

What do the screens show for `O=C(COC(=O)/C=C/c1ccc([N+](=O)[O-])cc1)NCC1CCCCC1`?
eLon inh: -5; GLD-1 TGE inh: 0

How did O=c1[nH]n2c(=O)c3c([nH]c2c1N=Nc1cccc(Cl)c1)CCC3 do in these assays?
Bcl-xL primary: 28; eLon inh: -19; GLD-1 TGE inh: 17; EBV gp42 inh: 52*; MEX-5 binding: -4

How did Cc1ccccc1CNC1CCCCC1 do in these assays?
Bcl-xL primary: -3; eLon inh: -10; GLD-1 TGE inh: 0; EBV gp42 inh: -11; MEX-5 binding: 2

How did Cn1ncc2c(NNC(=O)Cc3ccccc3)ncnc21 do in these assays?
Bcl-xL primary: -1; eLon inh: -12; GLD-1 TGE inh: 1; EBV gp42 inh: -10; MEX-5 binding: -35*

Results for CCCCCn1c(=O)[nH]c2cc(C(=O)Nc3ccc(OC)cc3)ccc2c1=O ?
Bcl-xL primary: 2; eLon inh: 4; GLD-1 TGE inh: 4; MEX-5 binding: 0

Results for CC1=CC(=C2N=C(c3ccccc3)OC2=O)C=C(C)O1 ?
Bcl-xL primary: 11; eLon inh: 39*; GLD-1 TGE inh: 2; EBV gp42 inh: -55; MEX-5 binding: -35*

Results for COc1ccc(NC2=NCC(Cc3ccc(Br)cc3)S2)cc1 (configuration not stated) ?
Bcl-xL primary: -4; eLon inh: 6; GLD-1 TGE inh: 1; EBV gp42 inh: -8; MEX-5 binding: 3

How did COc1cc2c3nnc(-c4ccc(F)cc4)c-3cn(Cc3ccc(F)cc3)c2cc1OC do in these assays?
Bcl-xL primary: 72*; eLon inh: -24; GLD-1 TGE inh: -11; EBV gp42 inh: -92; MEX-5 binding: inconclusive

Results for COc1ccc(C2N(C(=O)c3ccccc3)CCN2C(=O)c2ccc(C)cc2)cc1 (configuration not stated) ?
Bcl-xL primary: 6; eLon inh: -13; GLD-1 TGE inh: 0; EBV gp42 inh: -8; MEX-5 binding: 1

What do the screens show for `CCCCCCc1ccc(N2C[C@H](C)[C@@H](CC(=O)NCc3ccccc3)C2=O)cc1`?
Bcl-xL primary: 7; eLon inh: -4; GLD-1 TGE inh: 41*; MEX-5 binding: 3

What do the screens show for `CN1CCN(S(=O)(=O)c2ccc(CNC(=O)c3ccccc3)s2)CC1`?
Bcl-xL primary: 2; eLon inh: 0; GLD-1 TGE inh: -2; MEX-5 binding: 0

How did O=C(C1=NN(c2ccccc2)C2C(=O)N(c3ccccc3)C(=O)C12)c1ccccc1 (configuration not stated) do in these assays?
Bcl-xL primary: 11; eLon inh: -31; GLD-1 TGE inh: -10; EBV gp42 inh: 59*; MEX-5 binding: -37*

What do the screens show for `Cc1ccc(NC(=O)COC(=O)C2CCN(c3ccc(C(F)(F)F)cn3)CC2)cc1`?
Bcl-xL primary: -6; eLon inh: 11; GLD-1 TGE inh: 7

Results for CCCCn1c(O)c(N=Nc2ccccn2)c2ccccc21 ?
Bcl-xL primary: -5; eLon inh: -20; GLD-1 TGE inh: 3; EBV gp42 inh: -17; MEX-5 binding: -31*

Results for C/C(=N/OC(=O)c1c(-c2c(Cl)cccc2Cl)noc1C)c1cnccn1 ?
Bcl-xL primary: 0; eLon inh: -2; GLD-1 TGE inh: 8; EBV gp42 inh: 55*; MEX-5 binding: 2
